In the supplement of paper PMC9694430:

System: T1, LOC_OS04G38480-cb003
T1 sequence (whole entry): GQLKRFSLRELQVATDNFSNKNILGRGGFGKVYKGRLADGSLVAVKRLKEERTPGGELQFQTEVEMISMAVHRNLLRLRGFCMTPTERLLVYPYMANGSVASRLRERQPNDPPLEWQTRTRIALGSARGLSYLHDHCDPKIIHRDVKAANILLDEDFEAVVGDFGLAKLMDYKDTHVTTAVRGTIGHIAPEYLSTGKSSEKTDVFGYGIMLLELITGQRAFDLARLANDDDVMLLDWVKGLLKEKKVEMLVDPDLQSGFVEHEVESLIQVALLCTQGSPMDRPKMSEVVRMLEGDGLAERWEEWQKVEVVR
Assay: thermal shift delta Tm vs DMSO control; higher = stronger stabilization (binding)
Conditions: 12.5 µM; protein concentration 2 µM
How it was run: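 Compounds dissolved in DMSO were added to purified rice kinase domain constructs, which had been expressed in E. coli, for differential scanning fluorimetry. Each well held 19.5 μl of 2 μM kinase in 100 mM potassium phosphate pH 7.5, 150 mM NaCl, 10% glycerol and 5 × SYPRO Orange. Fluorescence was followed from 25°C to 95°C at a rate of 0.05°C/s. Shifts in Boltzmann-fitted melting temperature are triplicate means relative to DMSO-only protein.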

SMILES	thermal shift delta Tm
CC(C)(C)c1cc(C=C(C#N)C#N)cc(C(C)(C)C)c1O [Tyrphostin 9]	1.65 °C
O=c1[nH]c2ccc(Cl)cc2c(N[C@@H]2CN3CCC2CC3)c1-c1nc2ccccc2[nH]1	2.51 °C
COc1cc([C@@H]2c3cc4c(cc3[C@H](O)[C@H]3COC(=O)[C@@H]23)OCO4)cc(OC)c1OC [Picropodophyllin (PPP)]	0.78 °C
Cc1ccccc1-n1c(Cn2ncc3c(N)ncnc32)nc2cccc(C)c2c1=O	-0.52 °C
Cn1cc(C2=C(c3cn(C4CCN(Cc5ccccn5)CC4)c4ccccc34)C(=O)NC2=O)c2ccccc21	2.44 °C
COc1ccc(C[C@H]2NC[C@H](O)[C@H]2OC(C)=O)cc1 [Anisomycin]	0.22 °C
CCN1CCN(C(=O)Cc2ccc(Nc3ncc(F)c(Nc4ccc(C(=O)Nc5ccccc5Cl)cc4)n3)cc2)CC1 [Aurora A Inhibitor I]	3.38 °C
C/C(O)=C(\C#N)C(=O)Nc1cc(Br)ccc1Br	1.9 °C
COc1ccc2c(c1)/C(=C/c1cnc[nH]1)C(=O)N2	2.32 °C
COc1ccc(N(C(=O)Oc2c(C)cccc2C)c2ccnc(Nc3ccc(N4CCN(C)CC4)cc3)n2)c(OC)c1	1.41 °C
CC(C)(C)c1cc(C=C(C#N)C#N)cc(Br)c1O	-0.82 °C
